# Assay outcomes: PubChem BioAssay, National Center for Advancing Translational Sciences (NCATS)
# KAT2A inh: qHTS Assay for Inhibitors of GCN5L2; Histone acetyltransferase KAT2A (Homo sapiens), Q92830; GCN5L2 HAT assay, ThioGlo1 CoA-SH fluorescence; Potency, µM (highest dose often 58.9 µM), actives largely listed as inhibitors; actives 0.21% (n = 390,000)
#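 qHTS, 1536-well. 20nM enzyme, pH 7.5 HEPES/EDTA/Tween-20 buffer; 15 min compound preinc., RT. Start: 75uM H3(1-25), 70uM AcCoA, 50uM ThioGlo1. Read Ex340/Em540 at t=0 (autofluorescence flag) and t=20 min.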
# TDP1 cell noCPT: qHTS for Inhibitors of human tyrosyl-DNA phosphodiesterase 1 (TDP1): qHTS in cells in absence of CPT. DT40 Tdp1-/- hTDP1 cells, no CPT, ATP luminescence, 48 h. Potency, µM (top dose mostly 46.2 µM), usual class: inhibitors. actives 15% (n = 420,000). AID 686978, 2013; note: nearly all actives have a fitted effect of over 55% in size
#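 Readout: luminescence from CellTiter-Glo after 30 min in the dark at RT. Cells: DT40 Tdp1-/- with stable hTDP1, 400/well. Exposure: compounds alone, ≥48 hr, 37 °C.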
# PLK1 PBD inh: qHTS for Inhibitors of PLK1-PDB (polo-like kinase 1 - polo-box domain): Primary Screen; actives 2.8% (n = 360,000); Plk1 PBD binding of FITC phosphopeptide, fluorescence polarization; Serine/threonine-protein kinase PLK1 (Homo sapiens), P53350; Potency, µM, actives largely listed as inhibitors; AID 720504, 2013; note: series mostly up to about 57 µM; nearly all actives have a fitted effect of over 65% in size
# DT40 TDP1 CPT: qHTS for Inhibitors of human tyrosyl-DNA phosphodiesterase 1 (TDP1): qHTS in cells in presence of CPT | chicken DT40 Tdp1-/-;hTDP1 cells + 20 nM CPT, ATP luminescence, 48 h | Potency, µM (doses to about 46.2 µM), hits mostly inhibitors | actives 12% (n = 420,000) | AID 686979, 2013; note: nearly all actives have a fitted effect of over 55% in size
#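 Chicken DT40 Tdp1-/- cells complemented with human TDP1, 400 cells/well, exposed to compounds plus 20 nM camptothecin for at least 48 h at 37 C; viability read as ATP content by CellTiter-Glo luminescence.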
# VDR inh: Inhibitors of the vitamin D receptor (VDR): qHTS; VDR-SRC2-3 peptide fluorescence polarization, 2 h; AID 504847, 2011; Vitamin D3 receptor (Homo sapiens), P11473; actives 0.93% (n = 400,000); Potency, µM, actives largely listed as inhibitors
#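 Fluorescence polarization assay measuring small-molecule disruption of VDR binding to the coregulator peptide SRC2-3. Compounds were pin-transferred (23 nl) into the reagent mix and incubated 2 h at room temperature before reading.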
# TDP1 inh: qHTS Assay for Inhibitors of Tyrosyl-DNA Phosphodiesterase (TDP1) | recombinant TDP1, AlphaScreen DNA substrate cleavage | actives 0.28% (n = 350,000) | Potency, µM (top dose mostly 130 µM), actives largely listed as inhibitors; note: nearly all actives have a fitted effect of over 40% in size
# Target sequence (Q9NUW8 whole entry, looked up): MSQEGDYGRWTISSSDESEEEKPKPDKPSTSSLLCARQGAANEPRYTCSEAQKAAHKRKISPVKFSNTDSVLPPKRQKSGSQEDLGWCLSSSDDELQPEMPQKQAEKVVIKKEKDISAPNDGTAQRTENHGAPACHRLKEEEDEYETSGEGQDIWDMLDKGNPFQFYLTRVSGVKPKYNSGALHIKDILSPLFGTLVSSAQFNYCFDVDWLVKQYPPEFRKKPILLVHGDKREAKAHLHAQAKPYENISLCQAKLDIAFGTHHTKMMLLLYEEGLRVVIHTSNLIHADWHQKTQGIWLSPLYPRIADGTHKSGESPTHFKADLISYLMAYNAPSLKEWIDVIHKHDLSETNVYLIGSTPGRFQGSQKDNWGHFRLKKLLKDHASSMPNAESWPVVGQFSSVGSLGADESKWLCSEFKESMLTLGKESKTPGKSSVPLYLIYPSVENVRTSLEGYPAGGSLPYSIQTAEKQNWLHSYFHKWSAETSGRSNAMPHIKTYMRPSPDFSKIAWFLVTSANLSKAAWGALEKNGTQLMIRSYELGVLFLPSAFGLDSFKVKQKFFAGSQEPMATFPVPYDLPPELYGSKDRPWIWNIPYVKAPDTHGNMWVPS
#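 Signal: AlphaScreen proximity between streptavidin donor and anti-FITC acceptor beads on intact substrate. Reaction: Tdp1 1 nM, substrate 15 nM final, 5 min RT after 15 min compound preincubation.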
# A number is an active result; . = inactive; ? = inconclusive; / = no result shown; [ ] = another dose, or the depositor's remark. Most compounds without a hit are left out; they make up all but 18% or so of the library. Calls come from the whole dose curve; as a rule, active = well fitted curve in the direction sought with a large enough effect; inconclusive = small, poorly fitted or top-dose-only effect, or another doubt; inactive = no such curve, though single readings can be large; an effect the other way counts as inactive or inconclusive.
SMILES,KAT2A inh,TDP1 cell noCPT,PLK1 PBD inh,DT40 TDP1 CPT,VDR inh,TDP1 inh
COc1ccc(S(=O)(=O)N2CCCCC2)cc1NC(=O)c1ccc(Cl)nc1,.,.,.,?,.,.
O=C(Cc1csc2nc(-c3ccc(F)cc3)cn12)NCc1ccccc1,.,?,/,16µM,.,.
CN(C)S(=O)(=O)c1ccc2c(c1)nc(CCC(=O)NCC(=O)Nc1ccc(F)c(F)c1F)n2C,/,?,.,.,/,/
O=S1(=O)CC(O)C(N=Nc2c(O)n(Cc3ccccc3)c3ccccc23)C1 (centres undefined),.,12µM,13µM,16µM,?,/
COc1cc(/C=N/N=C(N)N)ccc1OCc1ccccc1Cl,.,15µM,.,?,.,.
CCCN(C(=O)CCl)C1=CCCCC1,.,13µM,.,18µM,.,.
COc1ccc(-n2nc(C(=O)Nc3cc(OC)c(OC)c(OC)c3)c(=O)n(C)c2=O)cc1,.,.,/,?,.,.
Cc1nn(Cc2ccc(F)cc2)c(C)c1NC(=O)c1nn(C)cc1Cl,.,?,.,.,.,.
O=[N+]([O-])c1cc2c(cc1Br)-c1ccccc1C2,/,25.9µM,.,.,/,/
Cc1cc(C)c(OCC(=O)OCC(=O)N2CCCc3ccccc32)c(C)c1,.,.,.,.,.,.
COc1ccc(NC(=O)CSc2nc(-c3ccc(OC)cc3)[nH]c2-c2ccc(F)cc2)cc1,.,.,/,.,.,.
Cc1cnc(CNC(=O)C2CCC(=O)N(CCc3ccc(Cl)cc3)C2)cn1 (centres undefined),.,.,.,.,.,/
COc1cccc(-c2cc(=O)c3ccc(OC)cc3o2)c1,.,.,/,?,.,.
NC(N)=Nc1nc2ccc(Cl)cc2c(=O)[nH]1,.,13µM,.,?,.,.
Cn1c(C(=O)N2CCC(C(=O)NCCc3ccc(S(N)(=O)=O)cc3)CC2)cc2sccc21,.,.,/,.,.,.
CCOc1ccccc1NC(=O)C(=O)CC(=O)c1ccc(OC)cc1,.,21µM,.,?,.,/
CC1CCCN(S(=O)(=O)c2ccc(NC(=O)C3CCN(C(=O)c4ccco4)CC3)cc2)C1 (centres undefined),.,13µM,.,20.6µM,?,.
CCCCCCCN(c1ccccc1)[C@@H]1C[C@H]2CCCC(=O)N3CC[C@@H](C1)[C@@H]23,/,10.3µM,.,11.6µM,.,/
COc1ccc(NC(=O)CSc2nc3cc(OC)c(OC)cc3c3nc(-c4ccccc4)nn23)cc1Cl,.,.,/,.,.,.
Cc1ccc(S(=O)(=O)NC(=O)C2(C)CCN2C(=O)CCc2ccc(Cl)cc2Cl)nc1 (centres undefined),/,.,.,.,/,/
CCCCc1cc(=O)oc2cc(OC(C)C(=O)NCC3CCC(C(=O)O)CC3)c(Cl)cc12 (centres undefined),.,.,.,.,.,/
CCc1ccccc1NC(=O)Nc1cc(C(=O)NCc2cccc(F)c2)ccc1N1CCCC1,.,2.6µM,/,3.3µM,.,.
CCN(C(=O)COC(=O)c1ccc(-n2c(C)ccc2C)cc1)c1c(N)n(Cc2ccccc2)c(=O)[nH]c1=O,/,.,.,?,.,/
CCN(CC)C(=O)[C@H]1CC(CC(=O)NCCCOC)C(=O)N2CCc3c([nH]c4ccccc34)[C@]12C (some centres undefined),.,.,.,.,.,.
CCc1ccc(NC(=O)CSc2nc3ccccc3c(=O)n2CCNC(C)=O)cc1,.,.,/,.,.,.
SMILES,KAT2A inh,TDP1 cell noCPT,PLK1 PBD inh,DT40 TDP1 CPT,VDR inh,TDP1 inh
NS(=O)(=O)c1ccc(S(=O)(=O)N2CCCC(c3ccccc3)C2)cc1 (centres undefined),/,23.1µM,.,?,/,/
COc1ccccc1NC(=O)Cn1c(=O)c(CNc2ccccc2)cc2cc(OC)c(OC)cc21,.,6.5µM,/,5.2µM,.,.
COc1ccccc1CNc1ccnc(-c2cccc(NS(C)(=O)=O)c2)n1,?,.,/,?,?,/
Cc1cc(N2CCN(C)CC2)nc2ccc(NC(=S)NCCCN3CCN(C)CC3)cc12,.,?,.,?,.,.
O=C(NC(=S)Nc1ccc(Cl)cc1)c1ccccc1,.,.,.,.,.,.
O=C(Oc1ccc(C(=S)N2CCOCC2)cc1)c1ccc([N+](=O)[O-])cc1,.,.,.,.,.,/
COc1cccc(N2CCN(C(=O)CN3C(=O)COc4ccc(S(=O)(=O)N5CCC(C)CC5)cc43)CC2)c1,.,/,/,/,.,.
O=[N+]([O-])c1cc(-c2ccccc2)cc([N+](=O)[O-])c1O,/,18.4µM,?,?,.,/
COc1cccc(CNS(=O)(=O)c2cc(Br)cc3c2N(C(C)=O)C(C)C3)c1 (centres undefined),.,?,.,.,.,.
CCCCN(C=O)c1c(CC)nc2c(OCc3ccc(C(F)(F)F)cc3)cccn12,/,12µM,.,12µM,/,/
COc1ccc(C2(OC)Oc3cc(OC)ccc3C(=O)C2(O)OC)cc1 (centres undefined),/,?,.,23µM,.,/
COc1ccccc1NC(=O)c1cc2c(CO)cnc(C)c2oc1=Nc1ccc(OC)c(OC)c1,.,?,.,9.2µM,.,/
CCOC(=O)c1cnc2c(ccc3ccccc32)c1Nc1ccc(OC)cc1OC,.,?,/,?,.,/
COc1ccc(C(=O)C2CCCN(Cc3c(F)ccc(F)c3F)C2)c(OC)c1 (centres undefined),.,?,.,.,.,.
Cc1ccc(C(=O)c2cc([N+](=O)[O-])ccc2N2CCCCC2)c(C)c1,.,0.651µM,.,1.03µM,.,.
CC1(C)CC(NNCCC#N)=CC(=[N+]2CCCC2)C1,.,?,23.8µM,?,.,.
CCN(CC)CCNC(=O)C(=O)Nc1cc2c3c(c1)CCC(=O)N3CCC2,.,.,.,.,.,.
CCCN(CC(=O)Nc1ccccc1C)C(=O)/C=C/c1ccc(S(=O)(=O)N2CCCCCC2)cc1,.,21µM,.,?,.,/
CCn1nnnc1NC(=O)c1cc(Cl)c(OC)c(Cl)c1,.,.,.,.,.,.
Cc1ccc2c(c1)N(CCCC(=O)NCc1cccc(F)c1)C(=O)CO2,.,?,/,?,.,.
CS(=O)(=O)N1CCCc2cc(C(=O)Nc3cccc(C(F)(F)F)c3)ccc21,.,18µM,/,?,.,.
Cc1nnsc1C(=O)NC1CCCc2c1cnn2-c1ccc(C(C)(C)C)cc1 (centres undefined),.,7.3µM,.,10µM,.,.
Cc1cccc(-c2nsc(SCC(=O)Nc3nccs3)n2)c1,.,.,19µM,.,.,.
